These results are taken from PubChem BioAssay AID493168 (National Center for Advancing Translational Sciences (NCATS), 2011).

SMILES strings stand for the structures. Results filed as inconclusive are left out. Entries that show only a call come without a potency. Calls of active or inactive are those of the source. Calls come from the whole dose curve; as a rule, active = well fitted inhibition curve with a large enough effect; inconclusive = small, poorly fitted or top-dose-only effect, or effect the other way; inactive = flat fitted curve, though single readings scatter.

The assay concerns the target Ubiquitin carboxyl-terminal hydrolase 2 (Homo sapiens) (UniProt O75604). In words: Confirmation Assay for Inhibitors of Ubiquitin-specific Protease USP2a Using CHOP2 as the Reporter. Note: nearly all actives have a fitted effect of over 55% in size. Conditions: USP2 core, Ub-CHOP2 coupled reporter fluorescence; series mostly up to 38.3 µM. A digest of the protocol:
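Ub-CHOP2 cleavage coupled to reporter activation was read by fluorescence after 60 min at RT, with 25 nM final Ub-CHOP2 and substrate. Enzyme (10 nM final USP2 core) first sat 30 min with compound; data were normalized to NEM and fitted to concentration-response curves.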
Potency is the fitted concentration of half-maximal effect.

Sequence of Ubiquitin carboxyl-terminal hydrolase 2 (Homo sapiens) (O75604 whole entry, looked up): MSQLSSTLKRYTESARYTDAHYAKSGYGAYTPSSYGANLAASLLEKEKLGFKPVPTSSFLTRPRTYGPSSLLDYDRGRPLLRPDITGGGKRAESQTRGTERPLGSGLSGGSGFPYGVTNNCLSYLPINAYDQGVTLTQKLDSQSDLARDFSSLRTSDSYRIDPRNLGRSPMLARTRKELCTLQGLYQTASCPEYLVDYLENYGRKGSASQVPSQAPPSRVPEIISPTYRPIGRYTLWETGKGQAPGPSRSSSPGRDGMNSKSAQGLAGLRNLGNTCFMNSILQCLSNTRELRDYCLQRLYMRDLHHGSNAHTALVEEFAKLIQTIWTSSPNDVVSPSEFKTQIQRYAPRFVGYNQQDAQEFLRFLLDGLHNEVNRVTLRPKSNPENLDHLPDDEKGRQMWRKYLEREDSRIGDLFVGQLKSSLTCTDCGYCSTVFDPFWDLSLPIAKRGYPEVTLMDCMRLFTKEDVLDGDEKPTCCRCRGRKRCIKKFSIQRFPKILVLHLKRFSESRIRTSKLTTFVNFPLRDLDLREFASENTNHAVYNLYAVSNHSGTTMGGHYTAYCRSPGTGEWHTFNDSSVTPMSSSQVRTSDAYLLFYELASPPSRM

Regarding `COCCn1nnnc1CN(CCc1ccccc1)Cc1cc2ccc(C)cc2[nH]c1=O`, the Potency result is “inactive”. Then `Cn1c(=O)[nH]c(=O)c2c1nc(NCc1ccccc1)n2CCCc1ccccc1`, with “inactive”. Take `O=C1COc2ccc(C(=O)COC(=O)/C=C/c3ccc(Br)o3)cc2N1`: the Potency was 9.27 µM (active). As for `Cc1ccc(SCC(=O)NCC(C)C)cc1`, the Potency entry was “inactive”. On to `Cc1ccc(C(=O)N(C)CC(=O)Nc2cccc(C)c2C)o1`, for which the Potency result is “inactive”.

For `Cc1ccc(S(=O)(=O)N2[C@@H](c3ccc(C(C)(C)C)cc3)C(C(=O)O)=CC[C@H]2c2ccc(Cl)cc2)cc1`, the Potency was 14.7 µM (active). For `O=C(O)c1cccc(S(=O)(=O)NNc2ccccc2C(F)(F)F)c1`, the Potency result is “inactive”. The same measure for `O=C1NCC(CN(c2ccccc2)c2ccccc2)O1` (stereo not given): “inactive”.

Turning to `CCOc1ccc(C(=O)c2ccc(OCC)c(N)c2)cc1N`, the Potency result was “inactive”. For `CCOc1ccc(C=NNc2ccc(S(=O)(=O)Nc3ccccc3C(=O)O)cc2[N+](=O)[O-])cc1`, the Potency was 7.36 µM (active). Then `Cc1ccc(/C=C2/SC(=S)N(c3ccc(S(=O)(=O)Nc4nccs4)cc3)C2=O)cc1`, with 6.56 µM (active); and `O=C(O)CC1(CC(=O)Nc2ccc3ccccc3c2)CCCCC1`, with “inactive”. Then `O=C(Nc1ccc(N2CCCC2)cc1)c1cccc(-c2cc3ccccc3oc2=O)c1`, with “inactive”; and `O=C(N/N=C/c1ccc(F)cc1)c1cc(-c2ccco2)nc2ccccc12`, with 18.5 µM (active). In the case of `CC(=O)Nc1ccc(NC(=O)C2CCCN(S(=O)(=O)c3ccc(Cl)cc3)C2)cc1` (stereo not given), the Potency entry was “inactive”. Then `O=C(COC(=O)c1ccc(F)c(S(=O)(=O)N2CCOCC2)c1)c1ccccc1`, with “inactive”. For the compound `CC(=O)OCC(=O)Nc1ccc(Cl)cc1Cl`, the Potency entry was “inactive”. On to `CCCn1c(C)cc(C)c(C#N)c1=O`, for which the Potency result was “inactive”. In the case of `Cc1c(O)c(CN2CCCC2)cc2c3c(c(=O)oc12)CCC3`, the Potency result is “inactive”.

For the compound `CC(C)c1ccc2c(c1)c(SC(C)(C)C)c(CC(C)(C)C(=O)O)n2Cc1ccc(Cl)cc1`, the Potency was 6.56 µM (active). For `COc1cccc(/C=N/n2c(SC)nnc2-c2ccccc2)c1O`, the Potency result is “inactive”. Turning to `O=C(CNC(=O)C1CCCCC1)NC1=NCCS1`, the Potency entry is “inactive”. `COc1ccc(-c2cc(C(F)(F)F)nc(S(C)(=O)=O)n2)cc1`: the Potency entry was “inactive”. Regarding `Cc1c(C(=O)NCc2c(F)cc(F)cc2F)oc2ccc(S(=O)(=O)N3CCOCC3)cc12`, the Potency result is “inactive”. On to `Cc1ccc(C)c(OCC(=O)Nc2cc(NC(=O)COc3cc(C)ccc3C)cc(C(=O)O)c2)c1`, for which the Potency entry was “inactive”.
